Assay outcomes deposited in PubChem BioAssay by National Center for Advancing Translational Sciences (NCATS).
p53ts 39C kill – qHTS Screen for Compounds that Selectively Target Cancer Cells with p53 Mutations: Cytotoxicity of p53ts Cells at the Nonpermissive Temperature | H1299-p53A138V viability at 39C, ATP luminescence, 24 h | 130,000 compounds, 1.5% hits | Potency, µM (doses to about 46.1 µM), for inactives: at the highest dose activity change, negative = cell killing, actives largely listed as cytotoxic; further: on the % scale 0 is the no-effect control and ±100 the full control effect; nearly all actives have a fitted effect of over 55% in size
p53ts 32C tox – qHTS Screen for Compounds that Selectively Target Cancer Cells with p53 Mutations: Cytotoxicity of p53ts Cells at the Permissive Temperature; H1299-p53A138V at 32C, ATP luminescence viability, 24 h; Potency, µM (doses to about 46.1 µM), without a hit: at the highest dose activity change, negative = cytotoxicity, actives largely listed as cytotoxic; 130,000 compounds, 0.93% hits;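 further: 0% = DMSO and -100% = full killing by reference compound; nearly all actives have a fitted effect of over 55% in size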
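H1299-p53 A138V cells (temperature-sensitive p53) exposed 24 h to up to 46 uM compound at 32C, where p53 is wild-type in conformation. Viability read as ATP luminescence and normalised to DMSO and 100 uM tamoxifen. AC50 fitted with the Hill equation.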
Imprint erasure – qHTS Assay for Compounds that Induce Erasure of Genomic Imprints; mouse ES Peg3-LacZ reporter, beta-gal luminescence, 40 h; Potency, µM (top dose mostly 60.7 µM), for the others: at the top dose activity change, positive = activation, most hits filed as activators; 110,000 compounds, 0.02% hits; AID 1948, 2009
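Imprint erasure is scored as LacZ activity from the silenced maternal Peg3 allele in feeder-free female ES cells cultured 40 h with LIF. Luminescence is normalized to in-plate negative controls and fitted to the Hill equation.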
IkB sig inh – IkB Signaling; 110,000 compounds, 0.04% hits; Potency, µM (doses to about 57.1 µM), without a hit: at the highest dose IkBa stabilization activation; AID 445, 2006; ABC-DLBCL IkBa-CBG/CBR dual luciferase ratio, 4 h; response scale: scaled: untreated 0%, proteasome inhibitor 100%; active means well fitted curve in the direction sought with a large enough effect in the signal ratio, not every such curve was filed as active; inconclusive means small, poorly fitted or top-dose-only effect, or a change in a side signal; the % refers to the signal ratio;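 further: the direction sought is a rising ratio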
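Curves were fitted separately to fusion (green), unfused (red) and ratio luminescence, then classed by r2, magnitude and activity. Cells: OCI-Ly3, 4 h compound plus doxycycline at 37C; 10 uM MG-132 defined full response.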
Active calls of the source: *; u = inconclusive; x = no result shown; [ ] = remark or other dose. Only some compounds are listed: those with a hit (about 1.6% of all), similar ones and a draw of the others. Unless noted, the call rests on the fitted dose curve; in most records, active means well fitted curve in the direction sought with a large enough effect; inconclusive means small, poorly fitted or top-dose-only effect, or another doubt; inactive means no such curve, though single readings can be large; an effect the other way counts as inactive or inconclusive. Potency means the concentration at half of the fitted maximal effect.

SMILES | p53ts 39C kill | p53ts 32C tox | Imprint erasure | IkB sig inh
Cc1ccc(C)c(Nc2nn3c(=O)c4ccc(C(=O)NCCC5=CCCCC5)cc4nc3s2)c1 | 22.7% | u | 21.9%[10.9 µM] | -1.2%
O=S1(=O)C=C(Sc2nc3cc(Cl)ccc3o2)c2ccccc21 | 20µM* | 10µM* | -36.8% | u
Cc1ccc(-n2ncc3c(N(C)Cc4ccccc4)ncnc32)cc1 | 15.8µM* | u | -12.5%[10.9 µM] | 1.6%
O=C(N/N=C/C=C\c1ccccc1[N+](=O)[O-])c1cc(-c2ccc3ccccc3c2)n[nH]1 | -5.8% | -6.7% | x | x
Cc1cc(O)c(C(C)(C)C)cc1Sc1cc(C(C)(C)C)c(O)cc1C | 15.8µM* | 11.6%[1.84 µM] | -28.0% | u
O=C(NC1CCCCC1)c1ccc(Cc2nc3ccccc3[nH]2)cc1 | -4.4% | -1.0% | x | x
O=c1[nH]c(Nc2nc3ccccc3o2)nc2c1CCCC2 | u | 12.6µM* | x | x
O=C1c2ccccc2C(=O)c2c1ccc(O)c2O | -12.5% | -2.0% | -43.3% | x
O=C(Cn1c(=O)n(-c2ccccc2)c(=O)c2c3c(sc21)CCCC3)Nc1ccccc1 | 12.6µM* | u | 5.9%[10.9 µM] | 5.4%
Cn1nnnc1SCCCNCc1ccccc1OCc1ccc(Cl)cc1 | u | u | -11.3%[10.9 µM] | -0.5%
Cc1ccccc1C(=O)Nc1ccc2c(c1)OCO2 | 12.6µM* | 10µM* | x | 5.1%
Cc1ccc(Nc2nc(N)nc(CSc3nnnn3-c3ccccc3)n2)cc1 | 11.8% | 8.1% | -13.5% | 1.2%
COc1cccc(NC(=O)CSc2nc3c([nH]c4ccccc43)c(=O)n2-c2cc(C)cc(C)c2)c1 | -18.2% | 1.1% | 20.7%[10.9 µM] | 1.4%
CCC(C)NC(=O)Cn1c(=O)n(Cc2ccc(C(=O)NCc3ccc(C)cc3)cc2)c(=O)c2ccccc21 (configuration not stated) | 20µM* | u | 11.6%[10.9 µM] | 1.5%
CN(C)c1ccc(/C=N/n2ncc3ccccc32)cc1 | 15.8µM* | 12.6µM* | -68.6% | u
O=C(CSc1nnc2[nH]c(=O)cc(-c3ccccc3)n12)Nc1cc(C(F)(F)F)ccc1Cl | 1.26µM* | 0.631µM* | 16.4%[10.9 µM] | u
CC(C)c1cc(C(=O)Nc2ccc3c(c2)OCO3)no1 | u | 15.8µM* | -58.5% | u
O=C(Cc1cc(=O)[nH]c(=O)[nH]1)N1CCC(Cc2ccccc2)CC1 | u | 10µM* | -15.2% | 1.3%
CCCC(=O)Nc1cccc(-c2nc3cc(C)c(C)cc3o2)c1 | u | 15.8µM* | -44.5% | 1.6%
CC1CCC(C(=O)O)NC1c1ccc(C#CCN(C)C)cc1 (configuration not stated) | 1.3%[9.22 µM] | 6.9%[9.22 µM] | x | x
CCc1nnc(NC(=O)c2ccc(S(=O)(=O)N(CC(C)C)CC(C)C)cc2)o1 | 12.6µM* | -3.2% | -20.6% | 1.8%
CCN1CCN(Cc2ccccc2NC(=O)Nc2ccc(C)cc2)CC1 | -8.5% | -18.5% | -10.8% | -1.8%
Cc1ccc(C)c(NC(=O)C(Cc2ccccc2)N2Cc3ccccc3C2=O)c1 (configuration not stated) | x | -1.4% | x | x
CC(=O)Oc1c(S(=O)(=O)c2ccc(C)cc2)c(C)nn1C(C)(C)C | 5.3% | -5.2% | -14.1% | u
Cc1ccc(-n2[nH]c(C)c(C=Nc3ccc(C)cn3)c2=O)cc1 | 12.6µM* | 12.6µM* | -46.9% | 2.0%
SMILES | p53ts 39C kill | p53ts 32C tox | Imprint erasure | IkB sig inh
CCN(CC)CCNC(=O)c1ccc2c(=O)n3nc(Nc4cccc(Cl)c4C)sc3nc2c1 | 20µM* | u | -4.0%[10.9 µM] | -2.8%
COc1ccccc1Nc1nn2c(=O)c3ccc(C(=O)NC(C)c4ccccc4)cc3nc2s1 (configuration not stated) | 11.8% | 2.7% | -4.6%[10.9 µM] | -1.8%
CCN(c1ccccc1)S(=O)(=O)c1nnc(NC(=O)c2ccco2)s1 | 1.26µM* | u | -34.8%[10.9 µM] | 7.6%
COc1ccc(CNc2nc(-c3ccc(C(=O)N(C)C)cc3)nc3ccccc23)c(OC)c1 | -16.3% | -20.9% | -9.3% | -1.5%[11.4 µM]
CCCCn1c(/C=N/Nc2nc3ccccc3[nH]2)nc2ccccc21 | -8.4% | x | x | x
Cc1ccc(NC(=O)N2CCC(c3ccccc3)C2)cc1C (configuration not stated) | 12.6µM* | u | -11.7%[10.9 µM] | 20.6%
COc1ccc2oc(=O)c(-c3nc4ccc(C)cc4[nH]3)cc2c1 | u | -15.2% | -16.8%[10.9 µM] | u
CC(C)C1=C[C@@]23CC[C@@H]4[C@](C)(CCC[C@@]4(C)C(=O)O)[C@@H]2C[C@@H]1[C@@H](C(=O)O)[C@@H]3C(=O)O | 7.6%[9.22 µM] | 3.3%[9.22 µM] | -2.1%[10.9 µM] | -0.5%[11.4 µM]
CC1=Nc2cc(C(=O)NCCc3ccc(Cl)cc3)ccc2Sc2c(C)ccc(C)c21 | u | 4.1% | -24.5%[10.9 µM] | 2.0%
